Compound activity from PubChem BioAssay.
This is a sample that favours compounds with a hit; in the whole collection about 2.4% have one here.
WRN inhibitor = WRN helicase (human) inhibition. Potency, µM (highest dose often 114 µM), for the others: at the top dose activity change, negative = inhibition, most hits filed as inhibitors. WRN helicase unwinding, fluorescent forked duplex, kinetic. hit rate 0.46% among 360,000; further: on the % scale 0 is the no-effect control and ±100 the full control effect; nearly all actives have a fitted effect of over 55% in size
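Kinetic red-fluorescence monitoring (525/598 nm) tracks WRN helicase activity after 100 nM fluorophore-quencher forked duplex and 2 mM ATP are added to 20 nM enzyme pretreated 15 min at room temperature with compound.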
FEN1 inhibitor = human FEN1 inhibition | P39748 | Recombinant FEN1 flap cleavage, fluorescence, 15 min | Potency, µM (series often up to 114 µM), inactives show at the highest dose activity change, negative = inhibition, most hits filed as inhibitors | hit rate 0.35% among 390,000 | AID 588795; further: on the % scale 0 is the no-effect control and ±100 the full control effect; nearly all actives have a fitted effect of over 65% in size
Target sequence (P39748 whole entry, looked up): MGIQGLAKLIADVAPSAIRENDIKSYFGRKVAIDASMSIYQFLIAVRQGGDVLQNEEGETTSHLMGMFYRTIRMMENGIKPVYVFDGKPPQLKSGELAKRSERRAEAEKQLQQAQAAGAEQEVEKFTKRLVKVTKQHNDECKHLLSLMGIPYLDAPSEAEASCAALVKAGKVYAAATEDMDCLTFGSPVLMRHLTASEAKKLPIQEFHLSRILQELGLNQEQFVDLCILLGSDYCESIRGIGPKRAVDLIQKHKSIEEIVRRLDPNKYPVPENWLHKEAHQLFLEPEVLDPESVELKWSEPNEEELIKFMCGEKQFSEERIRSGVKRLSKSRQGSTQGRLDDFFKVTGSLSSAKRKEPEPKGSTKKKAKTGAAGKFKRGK
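Quantitative HTS format: each compound was titrated, incubated with 10 nM nuclease for 15 min at room temperature, then challenged with flap substrate at 50 nM final. Signal change over 15 min gave concentration–effect curves.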
POLI inh = DNA polymerase iota (human) inhibition | Q9UNA4 | Pol iota fluorescent replication assay, 10 min | Potency, µM (doses to about 115 µM), for inactives: top-dose activity, negative = inhibition, actives largely listed as inhibitors | hit rate 1% among 390,000 | AID 588590
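Pol iota at 10 nM preincubated 15 min with compounds at room temperature; reaction started with fluorescent substrate, 50 nM final. Fluorescence read kinetically at 0 and 10 min; buffer-only wells as negative control.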
Pol eta inh-1 = DNA polymerase eta (human) inhibition | hit rate 1.2% among 390,000 | recombinant Pol eta, fluorescent DNA replication assay | AID 588591 | Potency, µM (doses to about 114 µM), without a hit: top-dose activity change, negative = inhibition, most hits filed as inhibitors | Q9Y253; further: on the % scale 0 is the no-effect control and ±100 the full control effect
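Fluorescent replication assay: 50 nM final substrate added after a 15 min room-temperature compound preincubation with 10 nM enzyme. Signal taken at 0 min and again at 10 min.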
Pol kappa inh-1 = DNA polymerase kappa (human) inhibition; Q9UBT6; purified Pol kappa, fluorescent DNA synthesis assay, 10 min; Potency, µM (titrated, usually from 107 µM), inactives show at the top dose activity, negative = inhibition, hits mostly inhibitors; hit rate 0.53% among 400,000; further: on the % scale 0 is the no-effect control and ±100 the full control effect
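Readout: fluorescence, taken kinetically at 0 and 10 min. Conditions: 10 nM Pol kappa, 15 min RT compound preincubation, 50 nM substrate final. Controls: enzyme-free buffer wells.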
Pol beta inh = blocks human DNA polymerase beta activity; Pol beta primer extension/strand displacement, fluorescence kinetic; hit rate 1.3% among 340,000; Potency, µM (series often up to 114 µM), for inactives: at the top dose activity change, negative = inhibition, usual class: inhibitors; P06746; further: on the % scale 0 is the no-effect control and ±100 the full control effect
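Reaction started by 50 nM substrate onto compound-treated Pol beta (10 nM, 15 min preincubation, room temperature); plates read at 0 min and 10 min. Normalized concentration-effect data fitted by four-parameter Hill equation.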
POLI cherry-pick = Inhibitors of human DNA polymerase iota, confirmation; shares compounds with Pol kappa inh-1; Pol iota primer extension, TAMRA/BHQ fluorescence; Potency, µM, most hits filed as inhibitors; hit rate 77% among 1,500; AID 720496
Pol kappa inh-2 = confirmation of human DNA polymerase kappa inhibitors | AID 720501 | Potency, µM, hits mostly inhibitors | purified Pol-kappa, fluorescent strand-displacement substrate | hit rate 76% among 920 | shares compounds with Pol eta inh-1
Pol eta inh-2 = Pol eta (human) inhibition, cherry-pick confirmation; hit rate 64% among 2,600; Pol eta primer extension, TAMRA/BHQ fluorescence, 10 min; shares compounds with Pol eta inh-1; Potency, µM, actives largely listed as inhibitors
The depositor's hits bear a star; u = inconclusive; x = not tested or not shown; [ ] = another dose, or the depositor's remark. The call rests on the fitted dose curve; in most records, active means well fitted curve in the direction sought with a large enough effect; inconclusive means small, poorly fitted or top-dose-only effect, or another doubt; inactive means no such curve, though single readings can be large; an effect the other way counts as inactive or inconclusive. Potency means the concentration at half of the fitted maximal effect.

SMILES	WRN inhibitor	FEN1 inhibitor	POLI inh	Pol eta inh-1	Pol kappa inh-1	Pol beta inh	POLI cherry-pick	Pol eta inh-2	others
CCCCCCCCCCCCCCCC[N+](C)(C)Cc1ccccc1	x	x	x	x	2%[19.4 µM]	x	x	x
O=C(COC(=O)c1c2c(nc3ccccc13)/C(=C\c1ccco1)CC2)NC1CCCC1	45µM*	u	6.3µM*	3.5µM*	22µM*	x	19*	27*	Pol kappa inh-2=12*
O=C(O)c1ccccc1/C=N/NC(=O)c1cc(-c2ccco2)nc2ccccc12	u	u	u	3.2µM*	35µM*	8.9µM*	17*	7.6*
Cc1ccc(S(=O)(=O)N(C)CCN(C)c2nc(-c3cccs3)nc3ccccc23)cc1	x	-14%	-13%	x	-9%	x	x	x
Cc1ccccc1-n1c(C)nnc1SC(C)C(=O)NCc1ccco1 (stereo not drawn)	x	-1%	30%	x	18%	x	x	x
COc1ccc(-n2c(=O)c3ccccc3c3ccccc3c2=O)cc1	u	0%	20%	-4%	-7%	2%	x	x
Cc1ccc2nc(/C(C#N)=C/c3ccc(-c4cccc(Cl)c4)o3)[nH]c2c1	x	-27%	79µM*	89µM*	50µM*	u	19*	67*	Pol kappa inh-2=19*
CCc1cccc(NC(=O)C2CCCN2S(=O)(=O)c2ccc3nc(-c4ccccc4)[nH]c3c2)c1 (stereo not drawn)	x	-21%	u	-8%	-21%	-20%	x	x
O=C(COC(=O)Cc1cccc(C(F)(F)F)c1)NCc1ccco1	u	3%	u	5µM*	45µM*	x	60*	30*	Pol kappa inh-2=24*
CCOc1ccc(NC(=O)CN2C(=O)C(c3ccccc3)=NC23CCC(C)CC3)cc1 (stereo not drawn)	x	-5%	16%	1%	-11%	-20%	x	x
COCCN1C(=O)C(=O)/C(=C(/O)c2cccc(OC)c2)C1c1ccco1 (stereo not drawn)	-10%[11.6 µM]	-19%	u	10µM*	u	32µM*	u	60*
O=S(=O)(c1ccc(F)cc1)N1CCN(c2nc(-c3cccs3)nc3cc(Cl)ccc23)CC1	x	10%	12%	x	18%	x	x	x
O=[N+]([O-])c1cc(/C=N/n2c(-c3cccnc3)n[nH]c2=S)ccc1Cl	u	56µM*	u	20µM*	u	5.6µM*	17*	43*
Cc1cccc2c1NC(=O)C2=O	28µM*	u	8.9µM*	8.9µM*	50µM*	x	42*	17*	Pol kappa inh-2=15*
COc1ccc(N2Cc3cccc(C(=O)Nc4ccc(C)cc4)c3C2=O)cc1	x	-11%	79µM*	x	u	13µM*	u	u	Pol kappa inh-2=38*
CCNC(=S)N=Nc1c(O)[nH]c2ccc([N+](=O)[O-])cc12	u	-7%	107%	-3%	u	u	x	x
COc1ccc2c(=O)c3c(=O)n(Cc4ccco4)c(-c4ccco4)nc3oc2c1	45µM*	u	20µM*	35µM*	71µM*	u	67*	43*
CCC(=O)Nc1c(C#N)c2nc3ccccc3nc2n1-c1ccc(C)cc1	9%	-10%	22%	46%	-1%	x	x	x
CC(C)(Oc1ccc(Cl)cc1)C(=O)Nc1nc2ccc(S(C)(=O)=O)cc2s1	x	-1%	-14%	-18%	-20%	u	x	x
O=C1c2ccccc2C(=O)N1c1nc(-c2ccc(F)cc2)cs1	x	-11%	28%	x	-10%	x	x	x
NC(C(=O)O)c1nn[nH]n1 (stereo not drawn)	x	0%	-20%	x	-10%	x	x	x
CCOCCCNc1nc2c(C)cccn2c(=O)c1/C=C1\SC(=S)N(CC(C)C)C1=O	-9%	-3%	19%	-6%	-19%	-10%	x	x
CC1=C(C(=O)Nc2ccccc2C)C(c2ccc[nH]2)n2ncnc2N1 (stereo not drawn)	x	u	22µM*	8.9µM*	32µM*	40µM*	21*	30*
COc1ccc2c(c1)c[n+](C)c1c3cc(OC)c(OC)cc3ccc21	0%	x	x	x	x	x	x	x
CCc1nnc(NS(=O)(=O)c2ccc(N/C=C\C(=O)c3ccc4ccccc4c3)cc2)s1	50µM*	u	u	50µM*	-27%	u	u	76*
COc1cc(C)cc(C(=O)O)c1C1=C(O)c2cccc(O)c2C(=O)C1=O	u	u	35µM*	16µM*	50µM*	28µM*	34*	24*
CCCCCC(=O)Nc1cccc(C2=NOC3(C2)C[C@H](C(N)=O)N(C(=O)c2ccccc2C(=O)c2ccccc2)C3)c1 (stereo partly drawn)	-9%	-12%	4%	-15%	-11%	0%	x	x
CCOc1cc(/C=C2\C(=N)N3N=C(S(C)(=O)=O)SC3=NC2=O)ccc1OCCOc1cccc(OC)c1	56µM*	-25%	u	28µM*	-21%	u	u	85*	Pol kappa inh-2=75*
